Data: PubChem BioAssay AID463190 (Sanford-Burnham Center for Chemical Genomics, 2010)
The whole screen tested about 330,000 compounds, of which about 7,300 (2.2%) were called active. The entries come from a sample that favours actives as a whole. Unmarked numbers belong to inactive results.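 Rule for the calls: active = inhibition of at least 40%; inactive = the rest.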

Test: growth inhibition of tim10-1 ts yeast – luminescence, uHTS, primary screen (AID 463190);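 note: mutant grown at 25 °C; 0% = DMSO wells with yeast and 100% = wells holding no yeast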
Details: S. cerevisiae tim10-1 ts strain growth, BacTiter-Glo, 24 h; at 20 µM; stronger effect = higher value

Compared with `COc1cccc(CNS(=O)(=O)c2cc3c(cc2C)n(C)c(=O)c(=O)n3C)c1`, `Cc1cccc(Cn2cnc3c(N)c(C)c(C)cc32)c1` is higher in inhibition: 8.44% for the first, 16.8% for the second.

First: O=C(c1ccc(S(=O)(=O)c2ccccc2)cc1)N1CCCCCC1
Second: Cc1[nH]n(-c2ccccc2)c(=O)c1N=Nc1ccccc1C(=O)N1CCCCC1
The inhibition of the first is lower: 15.7% for the first, 22.5% for the second.

First: CC1CCN(C(=O)c2ccc(CSc3ccc(Cl)cc3)cc2)CC1
Second: CCc1ccc(OCC(=O)NCC(c2ccc(Cl)cc2)N2CCCCC2)cc1 (stereo not drawn)
The inhibition of the first is lower: 24.5% for the first, 34.1% for the second.

Going from `Cc1nc(NC(=O)CCC(=O)O)sc1C(=O)N(C)C` to `CCC(C)(C)NC(=O)C(c1ccc(OC)cc1)N(C(=O)CCC(=O)Nc1cc(C)on1)c1ccc(OC)cc1OC` (stereo not drawn), the inhibition rises from 3.6% to 6.97%.

First: Cc1ccc(S(=O)(=O)NCC2CCC(C(=O)N3CCOCC3)CC2)cc1 (stereo not drawn)
Second: Cc1ccc(S(=O)(=O)NCC(=O)N2CCOCCOCCOCCOCC2)cc1
The inhibition of the first is higher: 9.53% for the first, 3.97% for the second.

First: COc1ccnc(Oc2ccccc2)n1
Second: COc1ccc(C2=NN(C(C)=O)C(c3ccccc3)C2)cc1 (stereo not drawn)
The inhibition of the first is lower: -10.3% for the first, 19.4% for the second.

Going from `COc1ccc(S(=O)(=O)N2CCN(CC(=O)N3CCOCC3)CC2)cc1OC` to `O=S(=O)(c1ccc(F)cc1)N1CCN(C(=S)NC2CCCC2)CC1`, the inhibition rises from -6.09% to 16%.

First: CC(=O)NNC(=O)c1csc(Cc2c(Cl)sc3ccc(Cl)cc23)n1
Second: CNC(=O)c1csc(-c2ccccc2)n1
The inhibition of the first is higher: 23.3% for the first, 8.44% for the second.

First: Cc1cccc(C)c1NC(=O)CN1C(=O)C(C)Oc2ccccc21 (stereo not drawn)
Second: CC(=O)c1cccc(NC(=O)C2COc3ccccc3O2)c1 (stereo not drawn)
The inhibition of the first is lower: 3.34% for the first, 6.4% for the second.

Going from `COc1ccccc1-n1ccnc1SCC(=O)NC(C)(C)C` to `COc1ccc(Cl)cc1NC(=O)C(C)N1CCc2ccccc21` (stereo not drawn), the inhibition rises from 4.37% to 10.7%.

Compared with `COc1ccc(-c2nnc(SCC(=O)NC3CCCCC3)o2)cc1OC`, `O=C(CN1C(=O)c2ccccc2S1(=O)=O)NC1CCCCC1` is lower in inhibition: 17% for the first, 7.88% for the second.

Going from `CCN(c1ccc(NC(=O)COC(=O)CCc2nc3ccccc3n2-c2ccccc2)cc1)C(C)C` to `CCN(CC)c1ccc(C(=O)NNC(=O)CCc2nc3ccccc3c(=O)[nH]2)cc1`, the inhibition falls from 13.1% to 10.1%.

First: O=S(=O)(c1ccc(-c2ccno2)s1)N1CCCCC1
Second: CCCCn1c(=S)[nH]c2cc(S(=O)(=O)N3CCCCC3)ccc21
The inhibition of the first is lower: 9.27% for the first, 19.1% for the second.

First: CNC(=O)C1CC(=O)N(Cc2ccc3c(c2)OCO3)C(=Nc2ccc(F)cc2)S1 (stereo not drawn)
Second: C/C(=N/NC(=S)Nc1ccccc1)c1ccc2c(c1)OCO2
The inhibition of the first is lower: -3.7% for the first, 36.6% for the second.

Compared with `CC(C)Oc1ccc(CC(=O)NNC(=S)Nc2ccc(Br)cc2)cc1`, `Cc1ccc(CC(=O)Nc2cccc(C#N)c2)cc1` is higher in inhibition: 17.7% for the first, 22.1% for the second.

Compared with `CC1(C)CC(=O)C(C=NCCN2CCN(C(=S)Nc3cccc(Cl)c3)CC2)=C(O)C1`, `CCNC(=S)N1CCN(CCN=CC2=C(O)CC(C)(C)CC2=O)CC1` is lower in inhibition: 6.34% for the first, -11.3% for the second.

Compared with `Cc1ccc(-n2[nH]c(C)c(/C=N/NC(=O)c3cccc([N+](=O)[O-])c3)c2=O)cc1C`, `COc1ccccc1-n1c(=S)[nH]c2c(sc(=S)n2-c2ccc(C)cc2C)c1=O` is higher in inhibition: 6.18% for the first, 8.48% for the second.

First: CCOc1ccc(CCNC(=O)COC(=O)c2c(OC)cccc2OC)cc1OCC
Second: COC(=O)c1ccc(COc2ccc(/C=C/C(=O)c3ccc(OC)c(CSCC(=O)O)c3)cc2OC)cc1
The inhibition of the first is lower: 8.9% for the first, 29.5% for the second.

Going from `CC(=O)Oc1c(C(=O)c2nnc(C)o2)c(=O)n(Cc2ccccc2)c2ccccc12` to `CC(C)CN(C(=O)COC(=O)c1ccc(Cl)c(N)c1)c1c(N)n(Cc2ccccc2)c(=O)[nH]c1=O`, the inhibition falls from 7.1% to 2.64%.

Compared with `CSCCC1NC(=O)N(CC(=O)Nc2cccc(S(=O)(=O)N3CCCCCC3)c2)C1=O` (stereo not drawn), `CC1CCN(CCCNC(=O)CN2C(=O)CSc3ccc(S(=O)(=O)N4CCCCC4)cc32)CC1` is higher in inhibition: 10.1% for the first, 25.2% for the second.

Compared with `C[n+]1ccc(/C=C/c2c[nH]c3ccccc23)cc1`, `Fc1ccccc1/C=N/n1c(-c2cccnc2)n[nH]c1=S` is lower in inhibition: 10.5% for the first, -14.4% for the second.

First: Cc1cc(C(C)(C)C)n2nc(C)c(-c3ccccc3)c2n1
Second: Cn1c(-c2sc3cc(C(F)(F)F)cnc3c2-c2ccccc2)n[nH]c1=S
The inhibition of the first is lower: 8.46% for the first, 18.5% for the second.

Compared with `COc1ccc(-c2cc(C)nc3nc(N)nn23)cc1`, `CCCNC(=O)CCn1cc(-c2ccc(OC)cc2)nc1CCN` is lower in inhibition: 10.4% for the first, -4.9% for the second.

Compared with `O=C(O)CSC(NC(=O)c1cccnc1)(C(F)(F)F)C(F)(F)F`, `O=C(NCc1ccccc1)C(c1cccnc1)N(C(=O)c1csnn1)c1ccc(F)cc1` (stereo not drawn) is lower in inhibition: -2.15% for the first, -25% for the second.

Going from `CN(C)CCCCCN(C)Cc1cc2ccccc2o1` to `CCCCCCCC(=O)NC(Nc1ccccc1OC)C(Cl)(Cl)Cl` (stereo not drawn), the inhibition falls from 18.5% to -1.41%.

Going from `CN(C(=O)CCN1C(=O)/C(=C/c2ccccc2F)SC1=S)C1CCS(=O)(=O)C1` (stereo not drawn) to `O=C(CN1CCCCCC1)NCCN1C(=O)S/C(=C\c2ccccc2Cl)C1=O`, the inhibition rises from 6.93% to 12.4%.

Compared with `C#CCCCc1nc2ccccc2c(=O)n1N`, `CC(=O)Nc1nc(C)c(Cc2ccccc2)c(=O)[nH]1` is higher in inhibition: 6.38% for the first, 13.2% for the second.

Going from `CC1CCCN(C(=O)c2ccc3c(c2)C(=O)N(CCC2=CCCCC2)C3=O)C1` (stereo not drawn) to `Cc1ccc(N2CCN(C(=O)c3cccs3)CC2)c(C)c1`, the inhibition falls from 24.8% to -6.62%.

Going from `COc1ccc(/C=C/C(=O)c2ccc(NS(=O)(=O)c3ccc(C)cc3)cc2)cc1O` to `COc1ccc([N+](=O)[O-])cc1-c1nc2ccccc2nc1-c1ccccc1`, the inhibition rises from 31.4% to 38.3%.

Compared with `COc1ccc(C(=O)NC2(C(F)(F)F)NC(=O)N(CCCc3ccccc3)C2=O)c(OC)c1OC` (stereo not drawn), `COc1cc(/C=N/n2c(C)n[nH]c2=S)ccc1OCc1ccccc1` is higher in inhibition: 22.9% for the first, 34.8% for the second.

Compared with `Cc1ncc([N+](=O)[O-])n1CCOC(=O)c1ccc(Br)cc1`, `CCCCn1c(N)c(N(CCC(C)C)C(=O)COC(=O)c2ccc(CC)cc2)c(=O)[nH]c1=O` is higher in inhibition: 4.67% for the first, 9.31% for the second.

First: CCC(C)N(C)C1CCN(C(=S)Nc2ccc(OC)cc2)CC1 (stereo not drawn)
Second: COc1ccc(NC(=O)C(CC(C)C)NC(=O)C2CCC(C)CC2)cc1 (stereo not drawn)
The inhibition of the first is lower: 2.23% for the first, 23.1% for the second.

Compared with `S=c1[nH]nc(-c2ccncc2)n1/N=C/c1ccccc1Cl`, `O=[N+]([O-])c1ccc2nc(-c3ccccn3)[nH]c2c1` is higher in inhibition: 13.5% for the first, 34.1% for the second.

Compared with `CCSC(C)CC1C/C(=N/O)c2c(C)noc2C1` (stereo not drawn), `CCCCNC(=O)Cn1nc(C)c(S(=O)(=O)N2CCOCC2)c1C` is lower in inhibition: -9.02% for the first, -10.1% for the second.

Compared with `CCCCN(CCCC)CC(O)Cn1c2ccccc2c(=O)c2ccccc21` (stereo not drawn), `CCCCN=C1N/C(=C\c2ccco2)C(=O)N1c1ccccc1` is higher in inhibition: 14.3% for the first, 28% for the second.

Going from `CCC1=[N+]([O-])C(C)(/C(C)=N\O)N(O)C1(C)C` (stereo not drawn) to `CCO[C@H]1OC(C(=O)N2CCN(Cc3ccccc3)CC2)=C[C@@H](c2cn(C(C)=O)c3ccccc23)[C@@H]1CCCO`, the inhibition rises from 9.85% to 15%.

Compared with `Cc1nc(Cl)c2oc3ccccc3c2n1`, `COc1ccccc1Nc1ncnc2c1oc1ccccc12` is higher in inhibition: 0.846% for the first, 3.5% for the second.

Going from `CN(C)CCCN(Cc1cc2cc3c(cc2[nH]c1=O)OCCO3)C(=O)NC1CCCCC1` to `c1ccc2c(c1)CCc1snnc1-2`, the inhibition falls from 7.7% to -9.47%.

In the case of `COc1cccc(Cn2cnc3c([N+](=O)[O-])c(C)c(C)cc32)c1`, the inhibition is reported as 41% (active).
In the case of `O=C(c1ccc(CSc2ccccc2)cc1)N1CCCCCC1`, the inhibition is reported as 42.3% (active).
In the case of `Cc1ccc(S(=O)(=O)NC(C(=O)N2CCOCCOCCOCCOCC2)c2ccccc2)cc1` (stereo not drawn), the inhibition is reported as 40.5% (active).
In the case of `CNC(=O)c1csc(Cc2c(Cl)sc3ccc(Cl)cc23)n1`, the inhibition is reported as 41.4% (active).
In the case of `COc1ccccc1-n1ccnc(SCC(=O)NC2CCCCC2)c1=O`, the inhibition is reported as 43.2% (active).
With `Cc1[nH]n(-c2ccc([N+](=O)[O-])cc2)c(=O)c1C=NCCN1CCN(C(=O)c2ccccc2F)CC1` the inhibition was 42.3% (active).
For `C=CCNC(=S)N1CCN(CCN=Cc2c(C)[nH]n(-c3ccc([N+](=O)[O-])cc3)c2=O)CC1`, the inhibition was 43.4% (active).
In the case of `Cc1cc(N)n2nc(-c3ccc(C(C)(C)C)cc3)cc2n1`, the inhibition is reported as 57% (active).
For `O=C1/C(=C\c2ccccc2Cl)SC(=S)N1CCC(=O)N1CCCc2ccccc21`, the inhibition was 41.3% (active).
With `COc1ccc(C(=O)/C=C/c2ccc(-c3ccccc3)cc2)cc1CSCC(=O)O` the inhibition was 41.5% (active).
For `COc1ccc(NC(=S)N2N=CCC2c2ccccc2)cc1` (stereo not drawn), the inhibition was 40.3% (active).
In the case of `S=c1[nH]nc(-c2cccnc2)n1/N=C/C(Cl)=C\c1ccccc1`, the inhibition is reported as 41.6% (active).
With `O=[N+]([O-])c1ccc2c(c1)Nc1nc3ccccc3nc1N2` the inhibition was 60.5% (active).
With `O=C1c2ccccc2S(=O)(=O)N1CC(O)Cn1c2ccccc2c2ccccc21` (stereo not drawn) the inhibition was 60.7% (active).
With `COc1ccc(C)cc1Nc1nc(C)nc2c1oc1ccccc12` the inhibition was 40.7% (active).
For `Cn1c(-c2sccc2OCc2cccc(C(F)(F)F)c2)n[nH]c1=S`, the inhibition was 43.5% (active).
In the case of `CC(NC(=S)Nc1ccccc1)C1COc2ccccc2O1` (stereo not drawn), the inhibition is reported as 44.1% (active).
